According to PubChem BioAssay:
Active and inactive are the calls of the source. Unless noted, no rule for the calls is given here.

Legend:
[1] = test system: XIP peptide (Xip251-270) binding; experiment: small-molecule binders of XIP peptide, primary screen, biochemical, small-molecule microarray, fluorescence 635/667 nm, 0.1 µg/mL protein (AID 1182); details: fluorescent protein binding, 635 nm, higher = more signal, called active from +8 up or from −8 down
[2] = test system: XIP peptide (Xip251-270); experiment: small-molecule binders of XIP peptide, primary screen, biochemical, small-molecule microarray, fluorescence 635/667 nm, 0.5 µg/mL protein (AID 1183); details: small-molecule microarray binding, fluorescence 635 nm; higher = more signal
[3] = Plasmodium falciparum growth inhibition, primary screen, strain 3D7, DAPI fluorescence, 100 nL (AID 1184);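 also: parasites grown inside human red blood cells in medium with human serum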; details: P. falciparum 3D7 growth, 3 d, higher = more signal
[4] = biological target: Homeobox protein Hox-A13 (Mus musculus) (UniProt Q62424); experiment: inhibitors of HoxA13-DNA binding, primary screen, biochemical, fluorescence polarization, labeled oligonucleotide (AID 1185); details: 15 min, higher = more signal, called active from +8 up or from −8 down
Sequence of Homeobox protein Hox-A13 (Mus musculus) (Q62424 whole entry, looked up): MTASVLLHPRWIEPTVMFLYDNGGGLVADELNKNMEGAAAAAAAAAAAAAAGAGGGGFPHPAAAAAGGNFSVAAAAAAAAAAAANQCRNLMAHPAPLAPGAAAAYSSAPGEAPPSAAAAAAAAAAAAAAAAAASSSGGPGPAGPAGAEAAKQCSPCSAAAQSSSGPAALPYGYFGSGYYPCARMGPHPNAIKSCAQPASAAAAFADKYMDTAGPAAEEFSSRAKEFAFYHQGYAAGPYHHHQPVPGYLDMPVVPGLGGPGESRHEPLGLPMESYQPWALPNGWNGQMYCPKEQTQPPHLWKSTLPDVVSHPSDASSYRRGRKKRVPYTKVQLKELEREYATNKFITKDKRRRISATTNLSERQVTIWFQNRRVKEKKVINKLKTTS

[5] = inhibitors of hydroxyurea-induced Chk1 phosphorylation, primary screen, imaging, HeLa, phospho-Chk1 antibody, percent positive cells (AID 1186); details: hydroxyurea-induced phospho-Chk1 immunofluorescence imaging, higher = more signal
[6] = inhibitors of hydroxyurea-induced Chk1 phosphorylation, primary screen, imaging, HeLa, phospho-Chk1 nuclear intensity (AID 1187); details: hydroxyurea-induced phospho-Chk1 immunofluorescence imaging, higher = more signal

Compound	composite z-score [1]	composite z-score [2]	z-score [3]	z-score [4]	z-score [5]	z-score [6]
C#CCOC(=O)N[C@H](C=CCCCC)c1ccccc1	0.0811 (inactive)	-0.632	-0.817	-3.62 (inactive)	0.163 (inactive)	0.195 (inactive)
C=C(/C(=C/C[C@@H](OC(C)=O)c1ccccc1OCCO)c1cnc2ccccc2c1)C(C)C	0.143 (inactive)	0.339	-2.62	-5.18 (inactive)	0.642 (inactive)	0.0715 (inactive)
O=C(O)[C@@]1(Cc2ccccc2)COC(c2ccc(OCCCO)cc2)=N1	-0.781 (inactive)	-0.486	-0.0272	-1.29 (inactive)	-0.0393 (inactive)	0.204 (inactive)
CC(C)CNC(=O)[C@@]1(C)c2ccccc2C(=O)N(Cc2ccccc2)[C@H]1c1ccc(CO)cc1	1.06 (inactive)	-0.951	0.301	-2.75 (inactive)	0.105 (inactive)	-0.267 (inactive)
CC(C)c1ccc(NN2C(C(O)c3cccs3)C=CC3C(=O)N(c4ccccc4)C(=O)C32)cc1 (centres undefined)	0.213 (inactive)	0.499	-0.512	-3.33 (inactive)	0.847 (inactive)	0.219 (inactive)
COC(=O)[C@@]1(Cc2ccc(F)cc2)[C@H]2c3cc(C(=O)N(C)C)n(Cc4ccc(C)c(F)c4F)c3C[C@H]2CN1C(=O)c1ccccc1	0.365 (inactive)	-0.0688	-1.13	-4.74 (inactive)	-0.014 (inactive)	-0.193 (inactive)
C=CCOc1ccc([C@@H]2CC=C(C(=O)OCC)[C@H](c3cccc(Br)c3)N2S(=O)(=O)c2ccc(C)cc2)cc1	-0.355 (inactive)	-0.498	-1.94	0.422 (inactive)	-0.0778 (inactive)	0.295 (inactive)
COCCOC(=O)N1C(=O)[C@@]2(c3cc(C#CC4(O)CCCCCC4)ccc31)[C@H](C(=O)N1CCc3cc(OC)c(OC)cc3C1)[C@H]1C(=O)O[C@H](c3ccccc3)[C@H](c3ccccc3)N1[C@@H]2c1ccccc1OCCO	-0.0915 (inactive)	0.771	-1.99	0.772 (inactive)	0.286 (inactive)	1.13 (inactive)
CCN(CC)c1ccc(N2CC=CC34O[C@@H]5/C=C\CCCOC(=O)C5[C@H]3C(=O)N(CCCCCO)[C@@H]4C2=O)cc1 (some centres undefined)	-0.0261 (inactive)	0.0595	1.98	-5.15 (inactive)	-0.0764 (inactive)	0.34 (inactive)
COC(=O)[C@@]1(Cc2ccccc2)[C@H]2c3cc(C(=O)N4CCCC4)n(Cc4ccccc4)c3C[C@H]2CN1C(=O)c1ccccc1	3.1 (inactive)	-0.179	-1.12	-4.13 (inactive)	0.234 (inactive)	0.167 (inactive)
COCCCNC(=O)[C@@]1(Cc2ccccc2I)c2ccccc2C(=O)N(Cc2ccccc2Cl)[C@H]1c1ccc(CO)cc1	1.75 (inactive)	0.595	-1.22	-4.93 (inactive)	-0.152 (inactive)	0.187 (inactive)
CC(C)C[C@@H]1NC(=O)[C@@H]2C[C@H](C(=O)NCCCC[N+](C)(C)C)[C@H](c3cccc(OCCO)c3)N2C1=O	0.974 (inactive)	0.0734	0.0751	-3.05 (inactive)	-0.366 (inactive)	-0.333 (inactive)
C#CCNS(=O)(=O)N(C)C	0.153 (inactive)	0.0198	-0.265	-0.146 (inactive)	-0.271 (inactive)	0.0602 (inactive)
CN(C)C(=O)[C@@]1(Cc2ccccc2N=[N+]=[N-])N=C(c2ccc(OCCCO)cc2)O[C@H]1c1ccccc1N=[N+]=[N-]	0.976 (inactive)	0.596	-2.32	-4.6 (inactive)	0.0092 (inactive)	0.398 (inactive)
O=C1OCCC=C[C@H]2OC34C=CCN(Cn5nnc6ccccc65)C(=O)[C@H]3N(CCCCCO)C(=O)[C@@H]4C12 (some centres undefined)	0.282 (inactive)	-0.75	0.561	-4.63 (inactive)	1.09 (inactive)	1.08 (inactive)
C=CCC(OC(C)=O)[C@@H]1[C@@H](N(Cc2ccc(-c3ccccc3)cc2)C(=O)Cc2ccc(OC)cc2)c2cc(OCCCO)ccc2N1C(=O)c1ccc(-c2ccccc2)cc1 (some centres undefined)	-0.0622 (inactive)	-0.698	-2.91	-1.52 (inactive)	-0.244 (inactive)	0.158 (inactive)
COc1ccc(C#Cc2ccc3c(c2)[C@]2(C(=O)N3)[C@H](C(=O)O)[C@H]3C(=O)O[C@H](c4ccccc4)[C@H](c4ccccc4)N3[C@@H]2c2ccc(OCCO)cc2)cc1	2.6 (inactive)	0.701	-1.78	-5.22 (inactive)	0.573 (inactive)	0.862 (inactive)

Compound	composite z-score [1]	composite z-score [2]	z-score [3]	z-score [4]	z-score [5]	z-score [6]
COCCCNC(=O)[C@]1(Cc2ccccc2CN=[N+]=[N-])N=C(c2ccc(OCCCO)cc2)O[C@@H]1c1ccccc1CN=[N+]=[N-]	0.22 (inactive)	0.744	-2.48	-2.43 (inactive)	-0.0731 (inactive)	-0.303 (inactive)
CC(C)[Si](C#C[Si](C(C)C)(C(C)C)C(C)C)(O[C@H](C)c1cn(Cc2cccc(Cl)c2)nn1)C(C)C	-0.109 (inactive)	-0.0612	0.293	0.702 (inactive)	0.0695 (inactive)	0.153 (inactive)
O=[N+]([O-])c1ccc(C[n+]2ccc(-c3ccc(CO)cc3)cc2)o1	0.406 (inactive)	0.905	-1.29	-3.8 (inactive)	0.137 (inactive)	0.657 (inactive)
C[N+](C)(C)CCCCCCNC(=O)[C@H]1C[C@H]2C(=O)N3CCC[C@H]3C(=O)N2[C@H]1c1cccc(OCCO)c1	0.883 (inactive)	0.713	0.14	-3.94 (inactive)	0.372 (inactive)	0.182 (inactive)
COCCCNC(=O)[C@@H]1c2ccccc2C(=O)N(c2ccc(C)cn2)[C@H]1c1ccc(CO)cc1	-0.0692 (inactive)	0.305	-1.38	-0.943 (inactive)	-0.106 (inactive)	0.236 (inactive)
O=C1O[C@H](c2ccccc2)[C@H](c2ccccc2)N2[C@H]1[C@@H](C(=O)N1CCCCCCC1)[C@]1(C(=O)Nc3ccc(C#CCCO)cc31)[C@H]2c1ccc(OCCO)cc1	5.42 (inactive)	0.963	-1.98	-8.67 (active)	-0.141 (inactive)	-0.203 (inactive)
COC(=O)[C@@]1(Cc2ccccc2)[C@H]2c3cc(C(=O)N4CCCC4)n(CCO)c3C[C@H]2CN1C(=O)c1ccccc1	1.06 (inactive)	0.824	-1.29	-0.89 (inactive)	-0.536 (inactive)	-0.0989 (inactive)
O=C1N(CCS(=O)(=O)c2ccccc2)Cc2ccccc2C[C@@]12COC(c1ccc(OCCCO)cc1)=N2	0.913 (inactive)	0.82	-2.05	-4.6 (inactive)	-1.03 (inactive)	-1.29 (inactive)
COCC(=C=CC[C@@H](O)c1ccccc1OCCO)C[C@@H](O)c1ccccn1	0.416 (inactive)	0.76	-0.991	-6.18 (inactive)	0.413 (inactive)	0.289 (inactive)
CC(C)(C)OC(=O)CC[C@@]1(C(=O)N2CCCCC2)N=C(c2ccc(OCCCO)cc2)O[C@@H]1c1ccccc1N=[N+]=[N-]	0.416 (inactive)	0.83	-2.08	-3.63 (inactive)	-0.184 (inactive)	-0.414 (inactive)
COC(=O)[C@@]1(Cc2ccc(OC)cc2)[C@H]2c3cc(C(=O)N4CCCC4)n(CCF)c3C[C@H]2CN1C(=O)c1ccccc1	1.24 (inactive)	0.388	-1.8	-5.44 (inactive)	0.128 (inactive)	-0.0625 (inactive)
COc1cccc(C)c1NC(=O)O[C@H]1[C@H](OC(=O)Nc2ccccc2)[C@H](OC(=O)Nc2ccccc2)[C@@H](OC)O[C@@H]1CO	1.57 (inactive)	0.401	-1.51	-5.38 (inactive)	-0.0198 (inactive)	0.136 (inactive)
O=C(Nc1cc(Br)ccc1C(=O)NCc1cccc(O)c1)c1ccccc1	2.11 (inactive)	0.597	-0.64	-0.429 (inactive)	0.0071 (inactive)	-0.27 (inactive)
COC(=O)[C@@]1(Cc2ccc(F)cc2)[C@@H]2[C@@H](CC(=O)[C@H]2CC(=O)C(=O)N2CCCC2)CN1C(=O)c1ccccc1	0.112 (inactive)	0.663	-1.44	-2.66 (inactive)	0.853 (inactive)	1.01 (inactive)
NC(=O)NCC#Cc1ccc2c(c1)[C@]1(C(=O)N2)[C@H](c2ccc(O)cc2)N2[C@H](c3ccccc3)[C@H](c3ccccc3)OC(=O)[C@H]2[C@@H]1C(N)=O	-0.0765 (inactive)	0.603	0.637	-4.21 (inactive)	-0.681 (inactive)	-0.878 (inactive)
CCOC(=O)C1=CCC(c2cccc(Cl)c2)O1 (centres undefined)	1.62 (inactive)	0.183	-1.25	-0.834 (inactive)	0.296 (inactive)	-0.0984 (inactive)
C=CCOC(=O)[C@@H]1[C@H]2C(=O)O[C@H](c3ccccc3)[C@H](c3ccccc3)N2[C@H](c2ccc(OCCOC(=O)[C@@H]3C[C@@H]4C(=O)N5CCC[C@H]5C(=O)N4[C@@H]3c3cccc(OCCO)c3)cc2)[C@@]12C(=O)Nc1ccc(I)cc12	0.284 (inactive)	0.632	-1.72	1.17 (inactive)	0.021 (inactive)	0.318 (inactive)
